The source of these data is PubChem BioAssay AID1259416 (Broad Institute, 2018).

Several values for one entry are separate records, joined by “and”; a condition that tells them apart may be missing. Equal values may be shown once. Hit rate of the full screen: of about 69,000 compounds, about 2,600 (3.8%) were called active. No stated cut-off is given here; in the data, active means activity change below about -70% (passing the limit was not always enough); inconclusive means no clear call, values can overlap the other calls. The entries come from a sample that favours actives as a whole. More than one record can exist for a structure, and the calls need not agree.

The experiment can be described thus: T. gondii growth inhibition with IFN-gamma, primary screen, cell-based (AID 1259416).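 Further: host cells are HeLa cells infected with Toxoplasma gondii.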 The settings on record: Toxoplasma gondii growth in IFN-gamma-treated host cells; stronger effect = lower value; concentration not given here.
For the molecule `CCOc1ccc(C2c3[nH]c4ccccc4c3CCN2C(=O)C2CC2)cc1` (centres undefined), the activity change, negative = inhibition is -34.9% (inactive).

Consider `COC(=O)c1cc2n(n1)CCN(S(=O)(=O)c1ccc(C)cc1OC)C2`, for which the activity change, negative = inhibition is -2.93% (inactive).

Regarding `COc1ccc(-c2nc(Nc3ccc(C(C)C)cc3)c3ccccc3n2)cc1`, the activity change, negative = inhibition is -22% (inactive).

Turning to `CC1CCN(C(=O)c2cc(=O)n(CC(=O)Nc3ccc(C(C)C)cc3)c3ccccc23)CC1`, the activity change, negative = inhibition is -28.9% (inactive).

Turning to `CC(C)c1cc(C2CCN(C(=O)Cc3c[nH]c4ccccc34)CC2)[nH]n1`, the activity change, negative = inhibition is 5.9% (inactive).

For the molecule `Cc1nn(C)cc1-c1c(-c2ccccc2)ncn1CCNC(=O)c1ccncc1`, the activity change, negative = inhibition was -3.05% (inactive).

Take `Cc1nn(-c2ccccc2)c(C)c1CCC(=O)Nc1nc(C(C)C)cs1`: the activity change, negative = inhibition was -0.863% (inactive).

With `CCC[C@H](NC(=O)/C(C#N)=C/c1cccc(Br)n1)c1ccccc1`, the activity change, negative = inhibition was -72.2% (active).

With `O=C(O)c1ccc(NC(=S)NCc2cccs2)cc1`, the activity change, negative = inhibition is 33.4% (inactive).

On to `CC(C)(O)CC[C@@H](O)[C@](C)(O)[C@@H]1CC[C@@]2(O)C3=CC(=O)[C@@H]4C[C@@H](O)[C@@H](O)C[C@]4(C)[C@@H]3CC[C@]12C`, for which the activity change, negative = inhibition is 12.2% (inactive).

With `O=C(NCc1cccc(Br)c1)c1nc(Nc2ccc(F)cc2)c2ccccc2n1`, the activity change, negative = inhibition was -65.9% (inactive).

In the case of `CC1(C)[C@]2(C(=O)NCCCc3nc4ccccc4o3)CC[C@@]1(C)OC2=O`, the activity change, negative = inhibition was 4.16% (inactive).

In the case of `Cc1ccc(-c2nc3c(s2)CN(C(=O)Nc2ccc(C)cc2C)CC3)cc1`, the activity change, negative = inhibition was 210% (inactive).

For the molecule `COc1ccc(CNC(=O)c2c(O)c3cccnc3n(-c3ccc(F)cc3)c2=O)cc1`, the activity change, negative = inhibition was 85.2% (inactive).

Turning to `O=C(/C=C/c1ccc(CN(CCO)CCc2c[nH]c3ccccc23)cc1)NO`, the activity change, negative = inhibition was -85.7% (active).

Turning to `O=C(Cn1ncc2ccccc2c1=O)NCc1cc(Cl)c2c(c1)OCCCO2`, the activity change, negative = inhibition was 23% (inactive).

As for `Cc1nc(N2CCCC2)nc2c1CCN(C(=O)Nc1ccccc1F)CC2`, the activity change, negative = inhibition was -2.86% (inactive).

Turning to `C[C@H]1O[C@@H](O[C@H]2[C@@H](O)C[C@H](O[C@H]3[C@@H](O)C[C@H](O[C@H]4CC[C@]5(C)C6C[C@@H](O)[C@]7(C)[C@@H](C8=CC(=O)OC8)CC[C@]7(O)C6CC[C@@H]5C4)O[C@@H]3C)O[C@@H]2C)C[C@H](O)[C@@H]1O` (some centres undefined), the activity change, negative = inhibition is -64.8% (inactive) and -73.6% (active).

Regarding `O=C(Nc1cnc2n1CCCC2)c1ccccc1-n1cncn1`, the activity change, negative = inhibition is -1.83% (inactive).

`CCOCC1CN(Cc2ccc3c(c2)OCO3)Cc2cncn2C1` (centres undefined): the activity change, negative = inhibition was -0.275% (inactive).

For `c1ccc(N2CCC3(COCCN(c4ncccn4)C3)C2)nc1` (centres undefined), the activity change, negative = inhibition was -3.03% (inactive).

Take `C[C@@H]1CCCCO[C@H](CN(C)C(=O)Nc2ccccc2)[C@H](C)CN([C@H](C)CO)C(=O)c2cc(NC(=O)Nc3ccccc3)ccc2O1`: the activity change, negative = inhibition was 72.5% (inactive).

As for `Cn1nc(C2CCN(c3cnccn3)CC2)n(-c2ccccc2)c1=O`, the activity change, negative = inhibition is 2.02% (inactive).

On to `N#Cc1cccc(-c2ccc3c(c2)[C@H]2[C@H](CCN2S(=O)(=O)c2ccc(F)cc2)[C@@H](CO)N3)c1`, for which the activity change, negative = inhibition is -42.4% (inactive).

On to `Cc1ccc2[nH]c3c(c2c1)CCNC31C(=O)N(C)c2ccc(Br)cc21` (centres undefined), for which the activity change, negative = inhibition is 1.48% (inactive).

In the case of `C=CC(=O)Nc1ccc2c(c1)CCC(=O)N2CC`, the activity change, negative = inhibition is -3.01% (inactive).

In the case of `CSc1ccc(C2c3[nH]c4ccccc4c3CCN2C(=O)c2cc3ccccc3[nH]2)cc1` (centres undefined), the activity change, negative = inhibition is -96.3% (active).

Consider `CC(=O)Nc1ccc(-c2cn3nc(C)c(C)nc3n2)cc1`, for which the activity change, negative = inhibition is -0.582% (inactive).

With `COCCn1c(C(=O)NCCCN(C)C)cc2c1c1ccccc1n2C`, the activity change, negative = inhibition is -12.8% (inactive).

For the molecule `CN(CC1Cc2ccccc2O1)S(=O)(=O)NCc1ccccc1` (centres undefined), the activity change, negative = inhibition is 0.376% (inactive).

For the molecule `COc1ccccc1-n1cc(CNC(=O)c2ccc(=O)n(C)c2)cn1`, the activity change, negative = inhibition is 1.65% (inactive).

On to `Cc1ccsc1-c1cn(CC2(Cn3ccnc3C)CC2)nn1`, for which the activity change, negative = inhibition is 8.54% (inactive).

On to `CCCCc1ncc(CN2CCN(c3ccccc3OC)CC2C)[nH]1` (centres undefined), for which the activity change, negative = inhibition was -2.06% (inactive).

For `Cc1ccc(C(=O)N2CCC3(CC2)CCN(c2cnn(C)c2)C3=O)cc1`, the activity change, negative = inhibition was 19.8% (inactive).

Turning to `COCC(=O)Nc1ccc(-c2nc(-c3cc(C)ccc3C)co2)cc1`, the activity change, negative = inhibition was 11.3% (inactive).

On to `CCC(NC(=O)CCn1c(C)cc2ccccc21)c1cccnc1` (centres undefined), for which the activity change, negative = inhibition was 0.306% (inactive).

Turning to `Cc1cccc(C(=O)N2CCC3(CC2)CC(CC(=O)NCC2CC2)c2ccccc2O3)n1` (centres undefined), the activity change, negative = inhibition was 0.492% (inactive).

In the case of `CC(=O)N1CCC(c2cc3c(ncn3C(C)C)c(-c3ccccc3)n2)CC1`, the activity change, negative = inhibition was -106% (active).

For `Clc1ccc(Cn2ncc3c(NCc4cccnc4)ncnc32)cc1`, the activity change, negative = inhibition was -81.5% (active).

Take `COCCCNC(=O)c1nc(Nc2ccc(F)cc2)c2ccccc2n1`: the activity change, negative = inhibition was -29% (inactive).

Take `C[C@H]1CN([C@@H](C)CO)C(=O)c2ccccc2-c2ccccc2CO[C@H]1CN(C)S(=O)(=O)c1cccc(C#N)c1`: the activity change, negative = inhibition was 5.72% (inactive).

On to `CCN1CCN(c2ncnc3sc(C(=O)NCCc4c[nH]c5ccc(Cl)cc45)c(C)c23)CC1`, for which the activity change, negative = inhibition is -83.1% (active).

For the molecule `COc1ccccc1-c1nc(Cc2noc(-c3cccnc3)n2)c(C)o1`, the activity change, negative = inhibition is -62.2% (inactive).

Take `CC[C@]1(O)C[C@@H]2CN(CCc3c([nH]c4ccccc34)[C@@](C(=O)OC)(c3cc4c(cc3OC)N(C)[C@H]3[C@@](O)(C(=O)OC)[C@H](OC(C)=O)[C@]5(CC)C=CCN6CC[C@]43[C@@H]65)C2)C1`: the activity change, negative = inhibition is -97.6% (active).

`Clc1cccc(CN2CC3CCCC(C2)C3N2CCOCC2)c1Cl` (centres undefined): the activity change, negative = inhibition was 9.4% (inactive).

Turning to `Cn1cc(C(CNC(=O)Nc2cccc(F)c2)c2cccnc2)c2ccccc21` (centres undefined), the activity change, negative = inhibition is 27% (inactive).

As for `Cc1nc(SCC(=O)Nc2cccc(C(F)(F)F)c2)oc1C`, the activity change, negative = inhibition was 21% (inactive).

For `Cn1nc(C(=O)NCC2CCC(c3nnc(-c4ccncc4)o3)CC2)ccc1=O` (centres undefined), the activity change, negative = inhibition was 24.6% (inactive).

For the molecule `COc1cccc(-c2cn[nH]c2C2CCCN2S(=O)(=O)c2ccc(Cl)cc2)c1` (centres undefined), the activity change, negative = inhibition was -31.9% (inactive).

Consider `CC(C)C(=O)Nc1cccnc1-c1ccc(C(C)N2CCOCC2)cc1` (centres undefined), for which the activity change, negative = inhibition is 0.361% (inactive).

`CC1(C)[C@@H](O[C@H]2O[C@H](C(=O)O)[C@@H](O)[C@H](O)[C@@H]2O[C@@H]2O[C@H](C(=O)O)[C@@H](O)[C@H](O)[C@H]2O)CC[C@@]2(C)[C@H]3C(=O)C=C4[C@@H]5C[C@@](C)(C(=O)O)CC[C@]5(C)CC[C@@]4(C)[C@]3(C)CC[C@@H]12`: the activity change, negative = inhibition is 15.6% (inactive).

On to `COc1ccc2c(c1)NC1(CCN(S(=O)(=O)c3c(C)nn(C)c3C)CC1)c1cccn1-2`, for which the activity change, negative = inhibition is 1.37% (inactive).

On to `O=S(=O)(c1ccc(Cl)c(Cl)c1)N1CCc2c([nH]c3ccccc23)C1C(F)(F)F` (centres undefined), for which the activity change, negative = inhibition is -82.6% (active).

Take `CCc1ccccc1NC(=O)c1nnn(Cc2nc(-c3ccccc3C)oc2C)c1C`: the activity change, negative = inhibition was -107% (active).

`OC(Cn1cnc(-c2ccccc2)c1-c1ccccc1)Cn1c2ccccc2c2ccccc21` (centres undefined): the activity change, negative = inhibition is -85.9% (active).

`COc1ccc2cc(-c3ccccc3NC(=O)CN)ccc2c1`: the activity change, negative = inhibition was 70.1% (inactive).

On to `CN1C(=O)CCc2cc(C(=O)NC3CCCC3)ccc21`, for which the activity change, negative = inhibition is 9.57% (inactive).

`Cc1cc(C)c(/C=C2\C(=O)Nc3ccccc32)[nH]1`: the activity change, negative = inhibition was 22% (inactive) and -75.5% (active).

In the case of `Cc1cc(Nc2cc(CN3CCOCC3)c3nc(C)c(Cc4ccc(Cl)cc4F)n3n2)n[nH]1`, the activity change, negative = inhibition was -78.1% (active).

Turning to `Cc1ccc(Cl)cc1NC(=O)c1nnn(Cc2nc(-c3cccc(Cl)c3)oc2C)c1C`, the activity change, negative = inhibition is 55.8% (inactive).

As for `COc1ccc(NC(=O)c2cccc(CN3C[C@@H](C)O[C@@H](C)C3)c2)cc1`, the activity change, negative = inhibition is 26.7% (inactive).

On to `CO[C@@H]1CN(C)C(=O)c2ccc(NS(C)(=O)=O)cc2OC[C@@H](C)N(CC2CC2)C[C@@H]1C`, for which the activity change, negative = inhibition is -56.4% (inactive).

For the molecule `CN1C(=O)c2cc(NS(=O)(=O)c3ccccc3F)ccc2OC[C@@H]2O[C@@H](CC(=O)NC3Cc4ccccc4C3)CC[C@@H]21`, the activity change, negative = inhibition is -28.5% (inactive).

Turning to `Cc1cc(-c2cc(C3CCN(C(=O)C4CC(=O)C4)C3)ccn2)ccc1F` (centres undefined), the activity change, negative = inhibition is 14.5% (inactive).

Take `O=C(O)CCC(=O)N1CC2CCC(C1)N2C(=O)c1ccco1`: the activity change, negative = inhibition is 61.2% (inactive).

`CN(C)c1nc2c(c(=O)[nH]1)CCN(C(=O)C1(c3ccc(Cl)cc3)CCC1)C2`: the activity change, negative = inhibition is -11.9% (inactive).

As to `O=C(COC(=O)c1ccc(Cl)nc1)NCc1ccc2c(c1)OCO2`, the activity change, negative = inhibition was 8.52% (inactive).

For `CN(C)c1ncccc1CNC(=O)c1cnc2c(c1)nnn2C`, the activity change, negative = inhibition was 2.4% (inactive).

`COc1ccc(S(=O)(=O)N2CCc3nc(-c4ccccc4)sc3C2)cc1OC`: the activity change, negative = inhibition is 62% (inactive).

In the case of `Cc1ccc(NC(=O)CC(=O)N2CCCC(c3nc(CC(C)C)no3)C2)cc1` (centres undefined), the activity change, negative = inhibition was 25% (inactive).

For the molecule `Cc1nc2nc(Cc3ccc(Cl)cc3)[nH]n2c(=O)c1Cc1ccccc1`, the activity change, negative = inhibition is 4.81% (inactive).

For `COCC1CN(c2ccc(C)nn2)Cc2cnn(C)c21` (centres undefined), the activity change, negative = inhibition is -0.315% (inactive).

Consider `CC(C)c1noc(C2CCCN(C(=O)c3cccc4ccnn34)C2)n1` (centres undefined), for which the activity change, negative = inhibition is 88% (inactive).

In the case of `Cn1c(CNC(=O)CC2CCCC2)nnc1SCc1ccccn1`, the activity change, negative = inhibition is 2.95% (inactive).

Take `COCCN1CC[C@@H]2C[C@@H](C(=O)N3CCCCO3)O[C@@H]2C1`: the activity change, negative = inhibition was -6.09% (inactive).

For `CC1CCCN(C(=O)CCNc2c(-c3ccc(F)cc3)nc3cnccn23)C1` (centres undefined), the activity change, negative = inhibition was 229% (inactive).

With `Cc1c(Br)c(C(F)(F)F)nn1CC(=O)N1CCCCC1`, the activity change, negative = inhibition was 2.94% (inactive).

As for `O=C(Cc1ccccc1)NCCc1nc(N2CCOCC2)ncc1C(=O)N1CCCC1`, the activity change, negative = inhibition was 8.84% (inactive).

Take `COc1ccc(-c2noc(CSc3nc(C)cc(=O)[nH]3)n2)cc1OC`: the activity change, negative = inhibition was 32.8% (inactive).

Regarding `O=C(C1CCN(S(=O)(=O)c2ccc3[nH]c(=O)ccc3c2)CC1)N1CCN(c2ccccc2F)CC1`, the activity change, negative = inhibition was 27.2% (inactive).

As for `CCCCCCCCCc1ccc(OCCOCCOCCOCCOCCOCCOCCOCCOCCO)cc1`, the activity change, negative = inhibition was -80.7% (active).

Take `O=C1NCC(CN2CCOc3c(O)cc(-c4csc5ccccc45)cc3C2)O1` (centres undefined): the activity change, negative = inhibition was -76.2% (active).

For the molecule `Cc1nn(C)cc1-c1ccnc(NCC2CCN(Cc3ccccc3)C2)n1` (centres undefined), the activity change, negative = inhibition was -13.6% (inactive).

With `CCN1C(=O)[C@H]2CN(c3ncccn3)C[C@@H]2C12CCN(S(=O)(=O)CC(C)C)CC2`, the activity change, negative = inhibition was -13.4% (inactive).

As for `COc1ccc(-c2nc(C)c(CCNC(=O)C(=O)Nc3cccc(OC)c3)s2)cc1`, the activity change, negative = inhibition was 487% (inactive).

`Cc1cccc(C2c3[nH]c4ccccc4c3CCN2C(=O)c2ccccc2C)c1` (centres undefined): the activity change, negative = inhibition is -84.7% (active).

Take `O=C(Nc1ccccc1Br)c1nc(Nc2ccccc2)c2ccccc2n1`: the activity change, negative = inhibition is -74.2% (active).

Take `COc1ccccc1NC(=O)c1nnn(Cc2nc(-c3ccc(C)cc3)oc2C)c1C`: the activity change, negative = inhibition was -82.9% (active).

Turning to `c1ccc2c(-c3noc4c3CN(CC3CCCO3)CC4)cccc2c1` (centres undefined), the activity change, negative = inhibition is -4.04% (inactive).
